Compounds with a hit are over-represented: about 4.8% of the library has one in this group of screens.
HepG2 tox-1: qHTS for Inhibitors of TGF-b: Cytotox Counterscreen; actives 0.76% (n = 410,000); HepG2 CAGA-GFP viability, ATP luminescence, 18 h; AID 588856, 2011; Potency, µM (highest dose often 46.1 µM), inactives show top-dose activity change, negative = cytotoxicity, most hits filed as cytotoxic; also: potency is read from the fitted curve at half-maximal effect
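CellTiter-Glo luminescence gave cytotoxicity after 18 hours at 37 degrees C. The cells were HepG2 CAGA-GFP in 1% FBS DMEM, stimulated with 500 pg/mL TGF-beta after compound addition. %Activity was normalised to no-cell wells (complete cell-killing) and DMSO (no toxicity), and curves were fitted and classified.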
ATXN viability: Viability Counterscreen for Primary qHTS for Inhibitors of ATXN expression; S2 cells (HEK-293 line with an ATXN2-luciferase reporter) viability, CellTiter-Fluor protease fluorescence, 24 h; Potency, µM (doses to about 56.7 µM), usual class: cytotoxic; actives 0.49% (n = 400,000); AID 651635, 2014; also: potency is read from the fitted curve at half-maximal effect; nearly all actives have a fitted effect of over 40% in size
ATXN2 expr inh: Primary qHTS for Inhibitors of ATXN expression; AID 1745845, 2022; actives 0.72% (n = 360,000); Potency, µM (top dose mostly 57 µM), for inactives: at the highest dose activity change, negative = inhibition, usual class: inhibitors; HEK-293 ATXN2-luciferase reporter, luminescence, 24 h; also: potency is read from the fitted curve at half-maximal effect; % is scaled to controls: 0 for no effect and ±100 for the full control effect; nearly all actives have a fitted effect of over 55% in size
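ATXN2-luciferase reporter cells (luciferase flanked by upstream and downstream ATXN2 gene portions) were treated 24 h at 37 °C with compounds at up to 57 uM. SteadyGlo luminescence gave expression; GF-AFC fluorescence gave viability.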
DRD3 agonist: qHTS of D3 Dopamine Receptor Agonist: qHTS | D(3) dopamine receptor (Homo sapiens), P35462 | D3R DiscoveRx beta-arrestin cells, luminescence, 90 min | max activation, % | actives 0.58% (n = 410,000) | AID 652048, 2013; in the data active = max activation above about 30%; also: 0% is about no effect
Target sequence (P35462 whole entry, looked up): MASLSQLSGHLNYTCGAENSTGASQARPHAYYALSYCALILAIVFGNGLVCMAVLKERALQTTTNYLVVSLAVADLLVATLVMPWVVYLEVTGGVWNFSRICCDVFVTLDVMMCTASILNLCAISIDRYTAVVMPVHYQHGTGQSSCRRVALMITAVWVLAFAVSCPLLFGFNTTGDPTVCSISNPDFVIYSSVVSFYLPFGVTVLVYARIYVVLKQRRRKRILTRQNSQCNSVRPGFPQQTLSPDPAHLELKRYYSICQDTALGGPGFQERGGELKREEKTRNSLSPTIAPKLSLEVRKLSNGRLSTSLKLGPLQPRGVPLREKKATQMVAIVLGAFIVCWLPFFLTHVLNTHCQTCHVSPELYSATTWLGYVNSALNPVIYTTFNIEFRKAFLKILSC
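Agonist-mode cell screen: cells plated at 1500/well and incubated overnight at 37 °C, then exposed to library compounds for 90 min at 37 °C. Detection reagent was added for 30–60 min at room temperature, and luminescence was read.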
TGFb inhibitor: qHTS for Inhibitors of TGF-b; AID 588855, 2011; actives 1.2% (n = 410,000); Potency, µM (highest dose often 46.1 µM), for inactives: at the highest dose activity, negative = inhibition, hits mostly inhibitors; HepG2 CAGA-GFP TGF-b/SMAD3 reporter, GFP fluorescence, 18 h; TGF-beta stimulated, 500 pg/mL final; also: potency is read from the fitted curve at half-maximal effect; % is scaled to controls: 0 for no effect and ±100 for the full control effect; nearly all actives have a fitted effect of over 65% in size
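Smad-responsive CAGA-GFP expression was quantified in HEPG2 cells exposed to compounds and 500 pg/mL final TGF-beta for 18 h at 37 degrees C; unstimulated wells defined full inhibition.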
DRD3 antagonist: qHTS of D3 Dopamine Receptor Antagonist: qHTS; D(3) dopamine receptor (Homo sapiens), P35462; D3R cells, DiscoveRx beta-arrestin luminescence, antagonist mode; hits give low values; max response, negative = inhibition, %; actives 2.5% (n = 360,000); AID 652054, 2013; in the data active = max response below about -50%; inconclusive = no clear call, values can overlap the other calls; also: % is scaled to controls: 0 for no effect and ±100 for the full control effect
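Cells plated overnight at 1500 cells/well, then exposed to library compounds with dopamine controls for 90 minutes at 37 degrees C. DiscoveRx reagent added for 30–60 minutes at room temperature; luminescence read, quantitative HTS format.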
TGFb CAGA inh: qHTS for Inhibitors of TGF-b: Confirmation of Cherry Picks | shares compounds with TGFb inhibitor | HepG2 CAGA-GFP TGF-b reporter, GFP fluorescence, 18 h; cells stimulated with TGF-beta, 500 pg/mL | Potency, µM (top dose mostly 46.1 µM), without a hit: at the highest dose activity, negative = inhibition, most hits filed as inhibitors | actives 63% (n = 1,600) | AID 720534, 2013; also: potency is read from the fitted curve at half-maximal effect; % is scaled to controls: 0 for no effect and ±100 for the full control effect; nearly all actives have a fitted effect of over 65% in size
HepG2 tox-2: qHTS for Inhibitors of TGF-b: Cytotox Counterscreen for Cherry Picks; shares compounds with TGFb inhibitor; Potency, µM (highest dose often 46.1 µM), inactives show at the highest dose activity, negative = cytotoxicity, actives largely listed as inhibitors; HepG2 CAGA-GFP viability, ATP luminescence, 18 h; cells stimulated with TGF-beta, 500 pg/mL; actives 27% (n = 1,600); AID 720535, 2013; also: potency is read from the fitted curve at half-maximal effect; % is scaled to controls: 0 for no effect and ±100 for the full control effect; nearly all actives have a fitted effect of over 70% in size
CCL64 TGFb inh: qHTS for Inhibitors of TGF-b: CCL64 Cells Orthogonal Assay for Cherry Picks | shares compounds with TGFb inhibitor | CCL64 CAGA-GFP reporter, TGF-b stimulated, GFP fluorescence, 18 h | Potency, µM (titrated, usually from 46.1 µM), inactives show at the highest dose activity, negative = inhibition, usual class: inhibitors | actives 41% (n = 1,600); also: potency is read from the fitted curve at half-maximal effect; nearly all actives have a fitted effect of over 65% in size
COP TGFb inh: qHTS for Inhibitors of TGF-b: Hit Validation in HepG2 Cells using COP promoter. shares compounds with TGFb inhibitor. HepG2 COP-GFP TGF-b reporter, GFP fluorescence, 18 h; cells stimulated by added recombinant TGF-beta. Potency, µM (top dose mostly 46.1 µM), inactives show top-dose activity, negative = inhibition, most hits filed as inhibitors. actives 3% (n = 1,600); also: potency is read from the fitted curve at half-maximal effect; nearly all actives have a fitted effect of over 70% in size
The depositor's hits bear a star; i = inactive; ? = inconclusive; / = no result given; [ ] = dose if it differs, or a comment. Unless noted, calls follow the shape of the dose curve; as a rule, active = well fitted curve in the direction sought with a large enough effect; inconclusive = small, poorly fitted or top-dose-only effect, or another doubt; inactive = no such curve, though single readings can be large; an effect the other way counts as inactive or inconclusive.

SMILES	HepG2 tox-1	ATXN viability	ATXN2 expr inh	DRD3 agonist	TGFb inhibitor	DRD3 antagonist	TGFb CAGA inh	HepG2 tox-2	CCL64 TGFb inh	COP TGFb inh
Nc1cc2sc(-c3ccc(C(=O)O)cc3)nc2cc1Cl	-61%	/	-25%	9	-17%	4	/	/	/	/
O=c1c2c3c(sc2n(Cc2cc(=O)n4ccccc4n2)c(=O)n1-c1ccccc1)CCC3	9%	i	3%	0	6%	/	/	/	/	/
Oc1ccc(C[C@H]2CNC(=S)N2CC2CCCN2C[C@H](Cc2ccccc2)N2C[C@H](Cc3ccc(O)cc3)N(CCc3ccccc3)C2=S)cc1 (some centres not stated)	2%	?	?	4	7.9µM*	-17	5.8µM*	?	9.2µM*	62%
CCN(CCN(C)Cl)/[N+]([O-])=N/Oc1ccc([N+](=O)[O-])cc1[N+](=O)[O-]	-102%	/	/	/	?	/	/	/	/	/
O=C(CS(=O)(=O)c1ccccc1)Nc1ncc([N+](=O)[O-])s1	4%	?	-13%	-3	0%	-3	/	/	/	/
CCN1C(=O)[C@H]2[C@@H](c3ccc(C)cc3)N3C(=O)N(c4ccccc4)C(=O)[C@@]3(Cc3ccccc3)[C@H]2C1=O	-20%	i	-1%	-7	-16%	2	/	/	/	/
CCn1c(=O)c(C(=O)CN2CCN(S(=O)(=O)c3cc(C)ccc3C)CC2)c(N)n(Cc2ccccc2)c1=O	-14%	i	-23%	-4	11µM*	5	12µM*	?	12µM*	66%
CCCCC(=O)Nc1ccc(C(=O)NNC(=O)CCc2ccccc2)cc1	5%	i	4%	-4	-6%	10	/	/	/	/
CSc1nc(N)nc2c1ncn2CC(=O)NCc1ccccc1	-1%	i	5%	8	-1%	32	/	/	/	/
COC(=O)C1CCC(=O)N1C(c1ccc(OC)cc1)c1cc(OC)c(OC)c(OC)c1 (configuration not stated)	2%	?	4%	-12	2µM*	-10	?	-2%	5.8µM*	?
O=C(NC[C@H](O)CO)c1ccncc1Nc1ccc(I)cc1F	/	/	2%	/	/	/	/	/	/	/
Cc1cccc(C(c2sc3nc(-c4ccco4)nn3c2O)N2CCOCC2)c1 (configuration not stated)	4%	i	-1%	4	1%	/	/	/	/	/
Cc1ccc(SCC(=O)Nc2cc([N+](=O)[O-])ccc2O)cc1	-31%	i	12%[11.3 µM]	-4	18µM*	-18	4.6µM*	?	?	82%
C/C(=N\NC(=O)COc1ccccc1-c1ccccc1)c1ccccn1	-18%	/	?	-22	11µM*	-58*	9.2µM*	?	?	-8%
CC(=NNc1nc2ccccc2o1)c1cc2ccccc2cn1	-52%	i	?	18	0.32µM*	28	?	18µM*	?	22%
O=C(NCCCN1CCCCC1)C1CCN(S(=O)(=O)N2CCC3(CC2)OCCO3)CC1	-37%	i	-3%	-3	2%	-13	/	/	/	/
COc1ccc(C2CC(c3ccccc3)Oc3cc(C)c(Cl)c(C)c32)cc1 (configuration not stated)	-24%	/	/	/	-19%	/	/	/	/	/
COc1cccc(C(=O)NCC2Cc3c(F)ccc(-c4ncccn4)c3O2)c1OC (configuration not stated)	/	i	/	/	/	/	/	/	/	/
COc1ccc(C)cc1NC(=O)N1CCN(S(=O)(=O)c2ccc3c(ccn3C)c2)CC1	-1%	i	-7%	-18	-10%	/	/	/	/	/
COc1ccc(Cn2c(O)c(C=Nc3ccccc3)c3ccccc3c2=O)cc1	3%	?	-8%	-5	-5%	-1	/	/	/	/
O=C(N[C@@H]1c2ccccc2C2(CCN(C(=O)c3cc4ccccc4oc3=O)CC2)[C@H]1O)c1cccnc1	/	i	/	/	/	/	/	/	/	/
CN(C)c1ccc(/C=C/c2ccnc3cc(Cl)cc(Cl)c23)cc1	1%	/	/	/	6%	/	/	/	/	/
O=C(Nc1ccc([N+](=O)[O-])cc1)Nc1ccon1	-27%	i	-12%	-14	10µM*	?	?	-21%	?	-17%
COc1ccc(S(=O)(=O)Nc2ccc(F)c(F)c2)cc1Cl	-39%	i	-8%	-1	10µM*	4	-19%	-6%	-11%	7%
O=C(CCN1CCOCC1)c1ccc2c(c1)OCCO2	-99%	i	-6%	-9	10µM*	-8	21µM*	23µM*	?	?
CCCCCn1c(NC(=O)c2ccco2)c(S(=O)(=O)c2ccc(C)cc2)c2nc3ccccc3nc21	-48%	i	-19%	2	?	9	/	/	/	/

High-throughput results from PubChem.
